# The panel holds about 79,000 compounds, 15% with a hit somewhere; the sample as a whole holds those more often. Unmarked numbers belong to inactive results. Cut-off read from the data, not from the text of the source: active = growth inhibition above about 70%; inactive = the rest.
# Assay: NCI Yeast Anticancer Drug Screen. Data for the bub3 strain (AID 167)
# Details: S. cerevisiae bub3 mutant strain, at 50.0 µM, stronger effect = higher value
# Method in brief: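 Compounds were applied to a genetically altered yeast strain carrying a cell-cycle control defect. Growth inhibition was scored against vehicle-treated controls.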
row,Structure (SMILES),growth inhibition [%]
1,O=C1C(CN2CCCCC2)CCC1CN1CCCCC1 (configuration not stated),14.1
2,CC1CC[N-]CC1.CC1CC[N-]CC1.[Cl][Pt+2][Cl],-2.2
3,COc1cc2c(c(OC)c1OC)-c1ccc(OC)c(=O)cc1C(NC(=O)CCCCCNc1ccc(N=[N+]=[N-])cc1[N+](=O)[O-])CC2 (configuration not stated),12.8
4,C(=N\NC1=NCCCN1)/c1ccc2ccccc2c1,0.05
5,C[n+]1c(/C=C\c2ccc(O)cc2)cc(C(N)=O)c2ccccc21,3.65
6,Cc1ncc(CN2CSC(CCO)C2C)c(N)n1 (configuration not stated),17.4
7,Nc1cc(Cl)c(N)c(Cl)c1,-19.4
8,N#Cc1cccc(-c2ccc(-c3ccccc3)o2)c1,60.9
9,CC1CN=C(N(C(=O)Nc2ccc(Cl)c(Cl)c2)c2ccccc2)S1 (configuration not stated),-2.55
10,OCC1CC1c1ccccc1 (configuration not stated),10.7
11,CCN(CC)C1=C(C)S(=O)(=O)C1c1ccc(C)cc1 (configuration not stated),-13.4
12,CN(C)c1ccc(C=Nc2cc(Cl)ccc2O)cc1,66
13,Oc1ccc(C=NCCN=Cc2ccc(O)cc2)cc1,5.1
14,CCCOC(=O)c1ccnc(C(=O)OCCC)c1,-9.9
15,CCn1c2ccc(C=O)cc2c2cc([N+](=O)[O-])ccc21,-4.7
16,c1ccc(C(N=NC(c2ccccc2)c2ccccc2)c2ccccc2)cc1,-21.8
17,CC1(C)C(=O)/C=C\C(=O)C(C)(C)C(=O)/C=C\C(=O)C(C)(C)C2=CC=C(O2)C(C)(C)C(=O)/C=C\C1=O,7.9

# Reference: PubChem BioAssay (NCI)
